# Results published in PubChem BioAssay (NCATS).
# Results filed as inconclusive are left out. Unmarked numbers belong to inactive results. Active and inactive are the calls of the source. Calls follow the shape of the dose curve; as a rule, active = well fitted inhibition curve with a large enough effect; inconclusive = small, poorly fitted or top-dose-only effect; inactive = flat fitted curve, though single readings scatter. Bridge positions count the residues as written; N and C are the ends. Square brackets hold non-standard residues; d marks the D form. Peptide text beside a SMILES is read from it. * marks the point of attachment. Ileψ(thiazoline)Cys = CC[C@H](C)[C@H](N)C1=N[C@H](C(=O)*)CS1; d(aIle) = CC[C@H](C)[C@@H](N)C(=O)O; dOrn = NCCC[C@@H](N)C(=O)O
# System: GB4
# Test: qHTS profiling for inhibitors of Plasmodium falciparum proliferation (AID 504749); also: nearly all actives have a fitted effect of over 60% in size;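 as to activity, negative = inhibition: 0% = DMSO vehicle and full inhibition = artemisinin control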
# Details: P. falciparum in erythrocytes, SYBR Green DNA, 72 h; series mostly up to 12.8 µM; activity, negative = inhibition: at the top concentration
# How it was run: (§1)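 SYBR Green fluorescence (ex 485 nm, em 535 nm) reports parasite DNA after 72 h compound exposure of infected red cells at 0.3% parasitemia, 2.5% hematocrit; signal normalized to 0.29 uM artemisinin and vehicle wells.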
# Potency is read from the fitted curve at half-maximal effect.
SMILES,"activity, negative = inhibition [%]",Potency
C[C@@H]1C[C@H]2[C@@H]3C[C@H](F)C4=CC(=O)C=C[C@@]4(C)[C@]3(F)[C@H](O)C[C@]2(C)[C@@]1(O)C(=O)CO,1.14,–
C[C@H](O)Cn1cnc2c1c(=O)n(C)c(=O)n2C,-0.0508,–
CC(=C(CCOP(=O)(O)O)SC(=O)c1ccccc1)N(C=O)Cc1cnc(C)nc1N,3.12,–
NC[C@@H]1O[C@@H](O[C@H]2[C@H](O)[C@H](O[C@@H]3O[C@H](CO)[C@@H](O)[C@H](N)[C@@H]3O)[C@@H](N)C[C@H]2N)[C@H](N)C[C@@H]1O,0.421,–
CCc1c(C)[nH]c2c1C(=O)[C@H](CN1CCOCC1)CC2,-9.98,–
CC[C@H](C)[C@H](N)C1=N[C@H](C(=O)N[C@@H](CC(C)C)C(=O)N[C@@H](CCC(=O)O)C(=O)N[C@@H](C(=O)N[C@H]2CCCCNC(=O)[C@@H](CC(N)=O)NC(=O)[C@@H](CC(=O)O)NC(=O)[C@@H](Cc3cnc[nH]3)NC(=O)[C@@H](Cc3ccccc3)NC(=O)[C@@H]([C@@H](C)CC)NC(=O)[C@@H](CCCN)NC2=O)[C@@H](C)CC)CS1 ({Ileψ(thiazoline)Cys}-LE[d(aIle)]K[dOrn][d(aIle)][dF][dH][dD][dN]; lactam 4-C),-0.654,–
O=C(N/N=C\c1ccc([N+](=O)[O-])o1)c1ccc(O)cc1,–,1.81 µM (active)
C[C@@H](CNC1CCCCC1)OC(=O)c1ccccc1,–,4.55 µM (active)
CCOC(=O)O[C@@H](C)OC(=O)[C@@H]1N2C(=O)[C@@H](NC(=O)[C@@H](N)c3ccccc3)[C@H]2SC1(C)C,-7.06,–
Cc1ccsc1/C=C\C1=NCCCN1C,-8.49,–
C#C[C@]1(O)CC[C@@H]2[C@H]3CCC4=CCCC[C@@H]4[C@@H]3CC[C@@]21C,-5.91,–
CC1(C)[C@@H](OC(=O)CCC(=O)O)CC[C@@]2(C)[C@H]1CC[C@@]1(C)[C@H]2C(=O)C=C2[C@H]3C[C@](C)(C(=O)O)CC[C@]3(C)CC[C@@]21C,-12.1,–
C[C@H](CCC(=O)O)[C@H]1CC[C@@H]2[C@@H]3[C@@H](O)C[C@H]4C[C@@H](O)CC[C@@]4(C)[C@H]3CC[C@@]21C,-1.6,–

# System: HB3
# Test: as above
# Details: P. falciparum in erythrocytes, SYBR Green DNA, 72 h; series mostly up to 12.8 µM; activity, negative = inhibition: at the top concentration
# How it was run: as §1
SMILES,"activity, negative = inhibition [%]",Potency
C[C@@H]1C[C@H]2[C@@H]3C[C@H](F)C4=CC(=O)C=C[C@@]4(C)[C@]3(F)[C@H](O)C[C@]2(C)[C@@]1(O)C(=O)CO,4.05,–
C[C@H](O)Cn1cnc2c1c(=O)n(C)c(=O)n2C,-3.11,–
CC(=C(CCOP(=O)(O)O)SC(=O)c1ccccc1)N(C=O)Cc1cnc(C)nc1N,4.08,–
NC[C@@H]1O[C@@H](O[C@H]2[C@H](O)[C@H](O[C@@H]3O[C@H](CO)[C@@H](O)[C@H](N)[C@@H]3O)[C@@H](N)C[C@H]2N)[C@H](N)C[C@@H]1O,-2.07,–
CCc1c(C)[nH]c2c1C(=O)[C@H](CN1CCOCC1)CC2,3.5,–
CCC(=O)OCC(=O)[C@@]1(OC(=O)CC)[C@H](C)C[C@@H]2[C@@H]3[C@H]([C@@H](O)C[C@@]21C)[C@]1(C)C=CC(=O)C=C1C[C@@H]3Cl,–,3.55 µM (active)
CC[C@H](C)[C@H](N)C1=N[C@H](C(=O)N[C@@H](CC(C)C)C(=O)N[C@@H](CCC(=O)O)C(=O)N[C@@H](C(=O)N[C@H]2CCCCNC(=O)[C@@H](CC(N)=O)NC(=O)[C@@H](CC(=O)O)NC(=O)[C@@H](Cc3cnc[nH]3)NC(=O)[C@@H](Cc3ccccc3)NC(=O)[C@@H]([C@@H](C)CC)NC(=O)[C@@H](CCCN)NC2=O)[C@@H](C)CC)CS1 ({Ileψ(thiazoline)Cys}-LE[d(aIle)]K[dOrn][d(aIle)][dF][dH][dD][dN]; lactam 4-C),5.14,–
O=C(N/N=C\c1ccc([N+](=O)[O-])o1)c1ccc(O)cc1,–,3.55 µM (active)
C[C@@H](CNC1CCCCC1)OC(=O)c1ccccc1,–,3.98 µM (active)
CCOC(=O)O[C@@H](C)OC(=O)[C@@H]1N2C(=O)[C@@H](NC(=O)[C@@H](N)c3ccccc3)[C@H]2SC1(C)C,-10.3,–
Cc1ccsc1/C=C\C1=NCCCN1C,-6.05,–
C#C[C@]1(O)CC[C@@H]2[C@H]3CCC4=CCCC[C@@H]4[C@@H]3CC[C@@]21C,2.86,–
CC1(C)[C@@H](OC(=O)CCC(=O)O)CC[C@@]2(C)[C@H]1CC[C@@]1(C)[C@H]2C(=O)C=C2[C@H]3C[C@](C)(C(=O)O)CC[C@]3(C)CC[C@@]21C,-3.5,–
C[C@H](CCC(=O)O)[C@H]1CC[C@@H]2[C@@H]3[C@@H](O)C[C@H]4C[C@@H](O)CC[C@@]4(C)[C@H]3CC[C@@]21C,-3.72,–
CN1CCO[C@H](c2ccccc2)c2ccccc2C1,7.78,–

# System: ICS
# Test: as above
# Details: P. falciparum in erythrocytes, SYBR Green DNA, 72 h; series mostly up to 12.8 µM; activity, negative = inhibition: at the top concentration
# How it was run: as §1
SMILES,"activity, negative = inhibition [%]",Potency
C[C@@H]1C[C@H]2[C@@H]3C[C@H](F)C4=CC(=O)C=C[C@@]4(C)[C@]3(F)[C@H](O)C[C@]2(C)[C@@]1(O)C(=O)CO,5.6,–
C[C@H](O)Cn1cnc2c1c(=O)n(C)c(=O)n2C,2,–
CCCCC[C@H](O)/C=C\[C@@H]1[C@H](O)CC(=O)[C@@H]1CCCCCCC(=O)O,–,3.55 µM (active)
CC(=C(CCOP(=O)(O)O)SC(=O)c1ccccc1)N(C=O)Cc1cnc(C)nc1N,10.1,–
NC[C@@H]1O[C@@H](O[C@H]2[C@H](O)[C@H](O[C@@H]3O[C@H](CO)[C@@H](O)[C@H](N)[C@@H]3O)[C@@H](N)C[C@H]2N)[C@H](N)C[C@@H]1O,14.3,–
CCc1c(C)[nH]c2c1C(=O)[C@H](CN1CCOCC1)CC2,0.966,–
CCC(=O)OCC(=O)[C@@]1(OC(=O)CC)[C@H](C)C[C@@H]2[C@@H]3[C@H]([C@@H](O)C[C@@]21C)[C@]1(C)C=CC(=O)C=C1C[C@@H]3Cl,–,1.12 µM (active)
CC[C@H](C)[C@H](N)C1=N[C@H](C(=O)N[C@@H](CC(C)C)C(=O)N[C@@H](CCC(=O)O)C(=O)N[C@@H](C(=O)N[C@H]2CCCCNC(=O)[C@@H](CC(N)=O)NC(=O)[C@@H](CC(=O)O)NC(=O)[C@@H](Cc3cnc[nH]3)NC(=O)[C@@H](Cc3ccccc3)NC(=O)[C@@H]([C@@H](C)CC)NC(=O)[C@@H](CCCN)NC2=O)[C@@H](C)CC)CS1 ({Ileψ(thiazoline)Cys}-LE[d(aIle)]K[dOrn][d(aIle)][dF][dH][dD][dN]; lactam 4-C),2.56,–
O=C(N/N=C\c1ccc([N+](=O)[O-])o1)c1ccc(O)cc1,–,1.41 µM (active)
C[C@@H](CNC1CCCCC1)OC(=O)c1ccccc1,–,1.78 µM (active)
CCOC(=O)O[C@@H](C)OC(=O)[C@@H]1N2C(=O)[C@@H](NC(=O)[C@@H](N)c3ccccc3)[C@H]2SC1(C)C,15.1,–
Cc1cccc(CN2CCN([C@@H](c3ccccc3)c3ccc(Cl)cc3)CC2)c1,–,2.82 µM (active)
Cc1ccsc1/C=C\C1=NCCCN1C,-5.11,–
C#C[C@]1(O)CC[C@@H]2[C@H]3CCC4=CCCC[C@@H]4[C@@H]3CC[C@@]21C,6.56,–
CC1(C)[C@@H](OC(=O)CCC(=O)O)CC[C@@]2(C)[C@H]1CC[C@@]1(C)[C@H]2C(=O)C=C2[C@H]3C[C@](C)(C(=O)O)CC[C@]3(C)CC[C@@]21C,17.2,–
C[C@H](CCC(=O)O)[C@H]1CC[C@@H]2[C@@H]3[C@@H](O)C[C@H]4C[C@@H](O)CC[C@@]4(C)[C@H]3CC[C@@]21C,2.62,–
CN1CCO[C@H](c2ccccc2)c2ccccc2C1,-25.6,–
